Activity calls are given as the source filed them. Where a call stands in place of a potency, no number is given. Calls come from the whole dose curve; as a rule, active = well fitted curve in the direction sought with a large enough effect; inconclusive = small, poorly fitted or top-dose-only effect, or another doubt; inactive = no such curve, though single readings can be large; an effect the other way counts as inactive or inconclusive.
assay: qHTS for inhibitors of adenylyl cyclases using a fission yeast platform: a pilot screen against the NCATS LOPAC library (AID 1347410); conditions: S. pombe CHP2027, fbp1-GFP fluorescence, 18 h, yeast expressing mammalian AC9 and human GNAS; series mostly up to 57.5 µM
Method in brief: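 Inhibition of GNAS-stimulated AC9 activity in S. pombe was inferred from derepression of a PKA-repressed fbp1-GFP reporter, measured as cytometric fluorescence after 18 h at 30C with compounds at up to 57 µM.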

Row | SMILES | outcome
1 | CCCn1c(=O)c2c(ncn2C)n(CCC)c1=O | inactive
2 | CC(O)C(O)[C@H]1CNc2nc(N)[nH]c(=O)c2N1 (stereo partly specified) | inactive
3 | CNc1cc(NS(=O)(=O)c2ccc(N)cc2)nc(NC)n1 | inactive
4 | COC(=O)C(N)Cc1ccc(Cl)cc1 (stereo unspecified) | inactive
5 | O=c1[nH]c(=O)c2nc3ccccc3nc2[nH]1 | inactive
6 | OC[C@H]1NC[C@@H](O)[C@@H]1O | inactive
7 | NC(=O)CNCCC(c1ccccc1)c1ccccc1 | inactive
8 | O=C(O)C1CCNCC1 | inactive
9 | CN(CC[C@@H](Oc1ccc(C(F)(F)F)cc1)c1ccccc1)CC(=O)O | inactive
10 | CC(C)Cn1c(=O)n(C)c(=O)c2[nH]cnc21 | inactive
11 | NC1(C(=O)O)CCCCC1 | inactive
12 | N[C@H](C(=O)O)[C@H](O)C(=O)O | inactive
13 | C=C(C)C1CC=C(C(=O)O)CC1 (stereo unspecified) | inactive
14 | NCC(O)C1CCCCCCC1 (stereo unspecified) | inactive
15 | CC(C)[C@@H]1CC[C@@H](C)C[C@@H]1P(=O)(c1ccccc1)c1ccccc1 | inactive
16 | C#CCn1c(=O)c2c(ncn2C)n(C)c1=O | inactive
17 | CN1CCC2(CCN3CCc4c(oc5ccccc45)C3C2)N(C)C1=O (stereo unspecified) | inactive
18 | C[C@](Cc1ccc(O)c(O)c1)(NN)C(=O)O | inactive
19 | C[C@H](NC(=O)/C(C#N)=C/c1ccc(O)c(O)c1)c1ccccc1 | inactive

Row | SMILES | outcome
20 | C[C@H]1CC2C3CCC4=CC(=O)C=C[C@]4(C)[C@@]3(Cl)[C@@H](O)C[C@]2(C)[C@@]1(O)C(=O)CO (stereo partly specified) | inactive
21 | O=c1ccn([C@@H]2O[C@H](COP(=O)(O)OP(=O)(O)O)[C@@H](O)[C@H]2O)c(=O)[nH]1 | inactive
22 | N=C(N)c1ccccc1 | inactive
23 | CC1CCN=C(N)S1 (stereo unspecified) | inactive
24 | O=c1oc(Cl)c(Cl)c2ccccc12 | inactive
25 | C=CCN1CCc2cc(O)c(O)cc2C(c2ccccc2)C1 (stereo unspecified) | inactive
26 | CNC(=O)c1cc2c(cn1)[nH]c1ccccc12 | inactive
27 | Cc1nc(N=Nc2ccc(C(=O)O)cc2)c(COP(=O)(O)O)c(C=O)c1O | inactive
28 | Cc1cccc(C2CN(C)CCc3c2cc(O)c(O)c3Cl)c1 (stereo unspecified) | inactive
29 | [N-]=[N+]=Nc1ccc(C(=O)CSC[C@H](NC(=O)CC[C@H](N)C(=O)O)C(=O)NCC(=O)O)cc1 | inactive
30 | CCCCCC(O)CCCC(=O)O (stereo unspecified) | inactive
31 | NCC(O)c1ccc(O)c(O)c1 (stereo unspecified) | inactive
32 | O=C(OCCN1CCOCC1)C1(c2ccccc2)CCCCC1 | inactive
33 | O=C(O)/C(=C/c1c(C(=O)O)[nH]c2cc(Cl)cc(Cl)c12)c1ccccc1 | inactive
34 | O=C(O)CCC/C=C\C[C@@H]1[C@@H](/C=C/[C@H](O)C2Cc3ccccc3C2)[C@@H](F)C[C@@H]1O | inactive
35 | NC1CONC1=O (stereo unspecified) | inactive
36 | CCCCCCN(CCCCCC)C(=O)Cc1c(-c2ccc(F)cc2)[nH]c2ccccc12 | inactive
37 | CNc1ncnc2c1ncn2[C@H]1C[C@H](OP(=O)(O)O)[C@@H](COP(=O)(O)O)O1 | inactive
38 | CC(C)(C)c1cc(/C=C(\C#N)C(N)=S)cc(C(C)(C)C)c1O | inactive

assay: Validation qHTS assay for inhibitors of Activation Induced Cytidine Deaminase (AID): UDG Counterscreen signal (AID 1347427); conditions: biochemical UDG counterscreen, fluorescence signal; series mostly up to 115 µM
Method in brief: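 Counterscreen read of UDG activity (2 U/mL, 4/3x) in the FRET deamination format with AID (1 uM, 4/3x), DJC20/DJC23 substrates (250 nM, 4x), 4 h at room temperature. NaOH stop, fluorescence at 560 ex/665 em.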

Row | SMILES | Potency
39 | CCCn1c(=O)c2c(ncn2C)n(CCC)c1=O | inactive
40 | CC(O)C(O)[C@H]1CNc2nc(N)[nH]c(=O)c2N1 (stereo partly specified) | inactive
41 | CNc1cc(NS(=O)(=O)c2ccc(N)cc2)nc(NC)n1 | inactive
42 | COC(=O)C(N)Cc1ccc(Cl)cc1 (stereo unspecified) | inactive
43 | O=c1[nH]c(=O)c2nc3ccccc3nc2[nH]1 | inactive
44 | OC[C@H]1NC[C@@H](O)[C@@H]1O | inactive
45 | NC(=O)CNCCC(c1ccccc1)c1ccccc1 | inactive
46 | O=C(O)C1CCNCC1 | inactive
47 | CN(CC[C@@H](Oc1ccc(C(F)(F)F)cc1)c1ccccc1)CC(=O)O | inactive
48 | CC(C)Cn1c(=O)n(C)c(=O)c2[nH]cnc21 | inactive
49 | NC1(C(=O)O)CCCCC1 | inactive
50 | N[C@H](C(=O)O)[C@H](O)C(=O)O | inactive
51 | C=C(C)C1CC=C(C(=O)O)CC1 (stereo unspecified) | inactive
52 | NCC(O)C1CCCCCCC1 (stereo unspecified) | inactive
53 | CC(C)[C@@H]1CC[C@@H](C)C[C@@H]1P(=O)(c1ccccc1)c1ccccc1 | inactive
54 | C#CCn1c(=O)c2c(ncn2C)n(C)c1=O | inactive
55 | CN1CCC2(CCN3CCc4c(oc5ccccc45)C3C2)N(C)C1=O (stereo unspecified) | inactive
56 | C[C@](Cc1ccc(O)c(O)c1)(NN)C(=O)O | inactive
57 | C[C@H](NC(=O)/C(C#N)=C/c1ccc(O)c(O)c1)c1ccccc1 | inactive

Row | SMILES | Potency
58 | C[C@H]1CC2C3CCC4=CC(=O)C=C[C@]4(C)[C@@]3(Cl)[C@@H](O)C[C@]2(C)[C@@]1(O)C(=O)CO (stereo partly specified) | inactive
59 | O=c1ccn([C@@H]2O[C@H](COP(=O)(O)OP(=O)(O)O)[C@@H](O)[C@H]2O)c(=O)[nH]1 | inactive
60 | N=C(N)c1ccccc1 | inactive
61 | CC1CCN=C(N)S1 (stereo unspecified) | inactive
62 | O=c1oc(Cl)c(Cl)c2ccccc12 | inactive
63 | C=CCN1CCc2cc(O)c(O)cc2C(c2ccccc2)C1 (stereo unspecified) | inactive
64 | CNC(=O)c1cc2c(cn1)[nH]c1ccccc12 | inactive
65 | Cc1nc(N=Nc2ccc(C(=O)O)cc2)c(COP(=O)(O)O)c(C=O)c1O | inactive
66 | Cc1cccc(C2CN(C)CCc3c2cc(O)c(O)c3Cl)c1 (stereo unspecified) | inactive
67 | [N-]=[N+]=Nc1ccc(C(=O)CSC[C@H](NC(=O)CC[C@H](N)C(=O)O)C(=O)NCC(=O)O)cc1 | inactive
68 | CCCCCC(O)CCCC(=O)O (stereo unspecified) | inactive
69 | NCC(O)c1ccc(O)c(O)c1 (stereo unspecified) | inactive
70 | O=C(OCCN1CCOCC1)C1(c2ccccc2)CCCCC1 | inactive
71 | O=C(O)/C(=C/c1c(C(=O)O)[nH]c2cc(Cl)cc(Cl)c12)c1ccccc1 | inactive
72 | O=C(O)CCC/C=C\C[C@@H]1[C@@H](/C=C/[C@H](O)C2Cc3ccccc3C2)[C@@H](F)C[C@@H]1O | inactive
73 | NC1CONC1=O (stereo unspecified) | inactive
74 | CCCCCCN(CCCCCC)C(=O)Cc1c(-c2ccc(F)cc2)[nH]c2ccccc12 | inactive
75 | CNc1ncnc2c1ncn2[C@H]1C[C@H](OP(=O)(O)O)[C@@H](COP(=O)(O)O)O1 | inactive
76 | CC(C)(C)c1cc(/C=C(\C#N)C(N)=S)cc(C(C)(C)C)c1O | inactive

From PubChem BioAssay (NCATS)
